Reference: the supplement of paper PMC10849652
Targets with a hit are over-represented here; the source holds about 8,800 in all. About 0.5% of all pairs of compound and target were hits.

What was measured:
Test in all cases: log2 fold change, soluble protein after heating vs DMSO (PISA); higher = thermal stabilisation; K562 lysate, 10 uM; active = over 0.2 and 3.5 SD of the protein, either way, in both replicates (recomputed)
[1] = compound: CCCS(=O)(=O)Nc1ccc(F)c(C(=O)c2c[nH]c3ncc(-c4ccc(Cl)cc4)cc23)c1F [vemurafenib]
In short: (§1)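 Values give the log-two fold change in thermal stability against solvent controls, from duplicates. Crude K562 extract at 1 mg/mL protein, made by dounce homogenisation in PBS pH 7.4 with 1 mM MgCl2, was treated with 10 μM compound for 30 min. After 3 min heating across 48°C-58°C, aliquots were pooled, adjusted to 0.5% NP-40 at 4°C and centrifuged at 21,000xg for 90 min. The supernatant was measured by TMTpro 16plex LC-MS/MS with channel sums equalised.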

[2] = compound: CCCS(=O)(=O)Nc1ccc(F)c(C(=O)c2c[nH]c3ncc(Cl)cc23)c1F
In short: as §1

[3] = compound: CCN(CCCOc1ccc2c(Nc3cc(CC(=O)Nc4cccc(F)c4)[nH]n3)ncnc2c1)CCOP(=O)(O)O [barasertib]
In short: as §1

[4] = compound: CC[C@@H]1C(=O)N(C)c2cnc(Nc3ccc(C(=O)NC4CCN(C)CC4)cc3OC)nc2N1C1CCCC1
In short: as §1

[5] = compound: CC[C@@H]1C(=O)N(C)c2cnc(Nc3ccc(C(=O)N[C@H]4CC[C@H](N5CCN(CC6CC6)CC5)CC4)cc3OC)nc2N1C(C)C [volasertib]
In short: as §1

[6] = compound: CCn1c(C(=O)N(C2CC2)C2CC2)cc2c3c(ncn3C)c(Nc3cc(C)n(C)n3)nc21
In short: as §1

[7] = compound: CCn1cc(-c2ccnc3[nH]c(-c4cccc(CN(C)C)c4)cc23)c(-c2ccc(NC(=O)N(C)C)cc2)n1
In short: as §1

[8] = compound: CN1CCC(CNc2ccc3ncc(-c4cccc(OC(F)(F)F)c4)n3n2)CC1
In short: as §1

[9] = compound: CN1CCN(CCOc2cc(OC3CCOCC3)c3c(Nc4c(Cl)ccc5c4OCO5)ncnc3c2)CC1 [saracatinib]
In short: as §1

[10] = compound: CN1CCN(c2nc(C3=C(c4c[nH]c5ccccc45)C(=O)NC3=O)c3ccccc3n2)CC1 [sotrastaurin]
In short: as §1

Measured: log2 fold change

SYNE2 isoform 2 (UniProt Q8WXH0)
inactive: [1] 0.009 | [2] 0.005 | [3] 0.085 | [4] 0.004 | [5] 0.065 | [6] -0.042 | [8] 0.371 | [9] -0.054 | [10] 0.035
active: [7] -0.966

SSNA1 (UniProt O43805)
Sequence of UniProt O43805 (O43805 whole entry, looked up): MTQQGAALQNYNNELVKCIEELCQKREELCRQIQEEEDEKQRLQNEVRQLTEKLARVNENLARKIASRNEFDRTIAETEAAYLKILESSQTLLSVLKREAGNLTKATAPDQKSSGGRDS
inactive: [1] -0.067 | [2] -0.022 | [3] 0.134 | [4] 0.075 | [5] 0.027 | [6] 0.016 | [7] -0.005 | [8] -0.002 | [9] 0.013 | [10] 0.004

SUZ12 (UniProt Q15022)
Sequence of UniProt Q15022 (Q15022 whole entry, looked up): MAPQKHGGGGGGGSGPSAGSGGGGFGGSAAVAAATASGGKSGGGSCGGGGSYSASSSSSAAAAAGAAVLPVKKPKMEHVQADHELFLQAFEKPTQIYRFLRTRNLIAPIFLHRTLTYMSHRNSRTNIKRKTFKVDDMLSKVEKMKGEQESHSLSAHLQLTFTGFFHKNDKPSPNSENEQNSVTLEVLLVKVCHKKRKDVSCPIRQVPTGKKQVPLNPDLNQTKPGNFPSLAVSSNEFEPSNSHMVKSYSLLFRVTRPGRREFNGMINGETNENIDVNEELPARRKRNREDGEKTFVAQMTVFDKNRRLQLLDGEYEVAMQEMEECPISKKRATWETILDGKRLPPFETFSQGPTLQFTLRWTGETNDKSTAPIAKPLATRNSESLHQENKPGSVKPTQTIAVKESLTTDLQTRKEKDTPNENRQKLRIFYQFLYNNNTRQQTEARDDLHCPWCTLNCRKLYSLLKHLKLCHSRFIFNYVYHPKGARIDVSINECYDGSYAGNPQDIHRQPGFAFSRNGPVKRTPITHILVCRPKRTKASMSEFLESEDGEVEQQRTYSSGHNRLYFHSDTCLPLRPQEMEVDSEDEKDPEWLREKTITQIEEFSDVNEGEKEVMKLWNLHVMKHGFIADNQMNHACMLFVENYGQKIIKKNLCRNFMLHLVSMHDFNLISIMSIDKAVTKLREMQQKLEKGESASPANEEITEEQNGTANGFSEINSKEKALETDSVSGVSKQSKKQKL
inactive: [1] 0.012 | [2] 0.022 | [3] -0.012 | [4] 0.024 | [5] -0.001 | [6] 0.012 | [7] -0.026 | [8] -0.002 | [9] -0.019 | [10] 0

SNX6, A0A0A0MRI2
inactive: [1] 0.005 | [2] 0.025 | [3] 0.006 | [4] -0.111 | [5] -0.05 | [6] 0.026 | [7] 0.21 | [8] -0.126 | [9] -0.002 | [10] -0.013

SLC27A2 (UniProt O14975)
Sequence of UniProt O14975 (O14975 whole entry, looked up): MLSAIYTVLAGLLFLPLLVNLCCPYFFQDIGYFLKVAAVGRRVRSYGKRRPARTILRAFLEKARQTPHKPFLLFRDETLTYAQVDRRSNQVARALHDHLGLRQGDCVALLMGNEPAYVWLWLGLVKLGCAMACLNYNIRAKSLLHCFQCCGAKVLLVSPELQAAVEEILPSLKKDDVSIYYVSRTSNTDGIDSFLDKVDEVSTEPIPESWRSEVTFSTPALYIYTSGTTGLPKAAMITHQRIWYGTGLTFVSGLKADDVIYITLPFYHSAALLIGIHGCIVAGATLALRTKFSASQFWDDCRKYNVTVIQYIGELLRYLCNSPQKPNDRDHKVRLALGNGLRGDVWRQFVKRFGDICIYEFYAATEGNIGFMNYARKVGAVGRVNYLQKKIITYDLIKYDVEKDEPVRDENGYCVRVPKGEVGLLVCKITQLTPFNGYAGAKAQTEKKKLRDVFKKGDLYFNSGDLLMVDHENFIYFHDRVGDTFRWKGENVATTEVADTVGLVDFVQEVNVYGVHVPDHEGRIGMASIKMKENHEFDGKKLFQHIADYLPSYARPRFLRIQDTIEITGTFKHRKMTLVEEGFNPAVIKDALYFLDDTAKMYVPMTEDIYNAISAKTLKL
inactive: [1] 0.089 | [2] 0.009 | [3] 0.029 | [4] -0.033 | [5] -0.084 | [6] -0.063 | [7] -0.024 | [8] 0.082 | [9] -0.021 | [10] 0.159

SRPK1 (UniProt Q96SB4)
Sequence of UniProt Q96SB4 (Q96SB4 whole entry, looked up): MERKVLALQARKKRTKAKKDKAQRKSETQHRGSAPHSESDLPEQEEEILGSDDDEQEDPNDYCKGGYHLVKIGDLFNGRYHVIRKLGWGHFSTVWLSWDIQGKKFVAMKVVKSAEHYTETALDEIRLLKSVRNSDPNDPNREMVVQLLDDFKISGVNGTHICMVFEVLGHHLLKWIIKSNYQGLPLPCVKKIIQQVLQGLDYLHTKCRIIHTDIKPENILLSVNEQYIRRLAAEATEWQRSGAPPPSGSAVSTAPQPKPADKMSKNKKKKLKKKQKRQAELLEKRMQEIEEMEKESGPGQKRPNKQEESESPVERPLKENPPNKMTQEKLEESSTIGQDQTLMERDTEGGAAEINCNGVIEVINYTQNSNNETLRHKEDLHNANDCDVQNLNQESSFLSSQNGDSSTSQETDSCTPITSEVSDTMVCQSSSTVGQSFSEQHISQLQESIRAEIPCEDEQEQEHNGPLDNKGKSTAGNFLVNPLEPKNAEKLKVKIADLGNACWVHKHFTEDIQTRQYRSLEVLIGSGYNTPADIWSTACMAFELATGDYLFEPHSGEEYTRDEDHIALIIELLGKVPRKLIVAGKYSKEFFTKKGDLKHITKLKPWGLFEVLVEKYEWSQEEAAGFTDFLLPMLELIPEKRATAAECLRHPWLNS
inactive: [1] 0.003 | [2] 0.029 | [3] -0.014 | [4] 0.093 | [5] -0.01 | [6] 0.008 | [7] 0.055 | [8] -0.072 | [9] 0.012 | [10] 0.021

TARDBP (UniProt Q13148)
Sequence of UniProt Q13148 (Q13148 whole entry, looked up): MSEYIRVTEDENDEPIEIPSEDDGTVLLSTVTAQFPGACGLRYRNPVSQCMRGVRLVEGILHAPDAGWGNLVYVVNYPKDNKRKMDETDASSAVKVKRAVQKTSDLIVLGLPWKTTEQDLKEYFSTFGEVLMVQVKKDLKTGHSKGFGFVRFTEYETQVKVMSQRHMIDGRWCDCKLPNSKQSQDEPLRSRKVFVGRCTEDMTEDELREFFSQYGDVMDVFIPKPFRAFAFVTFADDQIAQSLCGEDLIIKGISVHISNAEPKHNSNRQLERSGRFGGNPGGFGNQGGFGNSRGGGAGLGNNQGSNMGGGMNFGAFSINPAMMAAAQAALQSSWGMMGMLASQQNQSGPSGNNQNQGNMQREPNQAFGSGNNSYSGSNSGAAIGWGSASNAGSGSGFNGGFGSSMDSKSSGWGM
inactive: [1] 0.027 | [2] 0.016 | [3] 0.151 | [4] 0.007 | [5] -0.125 | [6] 0.169 | [7] -0.008 | [8] -0.069 | [9] 0.058 | [10] -0.032

STOML2 (UniProt Q9UJZ1)
Sequence of UniProt Q9UJZ1 (Q9UJZ1 whole entry, looked up): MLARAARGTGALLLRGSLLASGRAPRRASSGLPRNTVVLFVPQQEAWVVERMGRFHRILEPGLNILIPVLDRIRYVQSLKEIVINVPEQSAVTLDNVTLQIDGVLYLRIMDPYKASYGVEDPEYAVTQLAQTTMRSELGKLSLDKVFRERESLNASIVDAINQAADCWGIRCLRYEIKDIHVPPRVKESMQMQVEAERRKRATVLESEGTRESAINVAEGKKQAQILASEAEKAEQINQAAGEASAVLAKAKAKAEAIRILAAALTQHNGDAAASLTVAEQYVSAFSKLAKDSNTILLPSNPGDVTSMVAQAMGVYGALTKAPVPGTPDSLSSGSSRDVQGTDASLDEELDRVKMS
inactive: [1] 0.026 | [2] 0.009 | [3] 0.115 | [4] 0.043 | [5] 0.033 | [6] -0.015 | [7] 0.111 | [8] -0.047 | [9] -0.01 | [10] -0.002

SHKBP1 (UniProt Q8TBC3)
inactive: [1] 0.079 | [2] -0.017 | [3] 0.03 | [4] -0.038 | [5] 0.033 | [6] -0.058 | [7] -0.093 | [8] 0.103 | [9] 0.013 | [10] 0.017

SLC25A32 (UniProt Q9H2D1)
Sequence of UniProt Q9H2D1 (Q9H2D1 whole entry, looked up): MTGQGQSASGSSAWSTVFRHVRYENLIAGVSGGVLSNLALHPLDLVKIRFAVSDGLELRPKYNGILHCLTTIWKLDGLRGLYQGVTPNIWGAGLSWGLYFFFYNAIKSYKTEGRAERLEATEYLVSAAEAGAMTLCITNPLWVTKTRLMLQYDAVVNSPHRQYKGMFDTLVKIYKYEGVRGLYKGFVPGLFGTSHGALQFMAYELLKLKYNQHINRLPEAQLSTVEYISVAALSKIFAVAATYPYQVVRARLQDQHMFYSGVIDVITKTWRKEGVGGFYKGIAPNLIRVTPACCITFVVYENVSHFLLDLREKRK
inactive: [1] 0.053 | [2] 0.01 | [3] -0.012 | [4] -0.013 | [5] 0.002 | [6] -0.045 | [7] -0.129 | [8] 0.054 | [9] 0.029 | [10] 0.007

SPR (UniProt P35270)
Sequence of UniProt P35270 (P35270 whole entry, looked up): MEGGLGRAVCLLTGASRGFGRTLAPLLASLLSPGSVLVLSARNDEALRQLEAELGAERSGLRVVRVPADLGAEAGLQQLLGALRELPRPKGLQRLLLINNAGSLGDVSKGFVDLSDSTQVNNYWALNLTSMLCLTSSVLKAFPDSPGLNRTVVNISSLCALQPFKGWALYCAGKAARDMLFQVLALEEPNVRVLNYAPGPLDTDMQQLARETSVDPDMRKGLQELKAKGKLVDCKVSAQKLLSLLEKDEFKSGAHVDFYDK
inactive: [1] 0.01 | [2] 0.026 | [3] -0.013 | [4] -0.014 | [5] -0.003 | [6] -0.024 | [7] 0.158 | [8] -0.028 | [9] 0.093 | [10] -0.047

STK36 (UniProt Q9NRP7)
inactive: [1] 0.188 | [2] 0.038 | [3] -0.073 | [4] 0.302 | [5] 0.01 | [6] -0.445 | [7] -0.532 | [8] 0.442 | [9] 0.077 | [10] -0.072

SRSF2 (UniProt Q01130)
Sequence of UniProt Q01130 (Q01130 whole entry, looked up): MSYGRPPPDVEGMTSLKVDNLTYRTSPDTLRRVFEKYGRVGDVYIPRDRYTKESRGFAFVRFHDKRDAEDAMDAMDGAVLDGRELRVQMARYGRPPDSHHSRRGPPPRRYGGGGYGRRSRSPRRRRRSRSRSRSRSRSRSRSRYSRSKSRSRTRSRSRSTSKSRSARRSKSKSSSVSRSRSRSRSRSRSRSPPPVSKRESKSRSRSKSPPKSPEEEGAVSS
inactive: [1] -0.001 | [2] -0.014 | [3] -0.007 | [4] 0.02 | [5] 0.002 | [6] -0.065 | [7] -0.232 | [8] 0.153 | [9] 0.033 | [10] 0.024

TAPT1 (UniProt Q6NXT6)
Sequence of UniProt Q6NXT6 (Q6NXT6 whole entry, looked up): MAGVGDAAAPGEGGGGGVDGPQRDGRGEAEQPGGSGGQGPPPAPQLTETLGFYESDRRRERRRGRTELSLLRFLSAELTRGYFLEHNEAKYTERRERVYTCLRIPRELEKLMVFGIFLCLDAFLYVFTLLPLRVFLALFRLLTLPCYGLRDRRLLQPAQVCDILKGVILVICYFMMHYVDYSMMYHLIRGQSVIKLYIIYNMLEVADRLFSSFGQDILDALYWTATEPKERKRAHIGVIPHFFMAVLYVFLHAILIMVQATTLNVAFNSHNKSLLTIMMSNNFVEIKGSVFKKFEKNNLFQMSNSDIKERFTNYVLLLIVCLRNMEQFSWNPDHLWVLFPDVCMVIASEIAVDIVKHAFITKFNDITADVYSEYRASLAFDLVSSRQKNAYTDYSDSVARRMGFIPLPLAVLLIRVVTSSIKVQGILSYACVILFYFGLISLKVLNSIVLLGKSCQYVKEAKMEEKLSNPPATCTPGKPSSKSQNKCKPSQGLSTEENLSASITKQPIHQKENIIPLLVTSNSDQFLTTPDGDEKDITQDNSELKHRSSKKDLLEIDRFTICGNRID
inactive: [1] 0.031 | [2] 0.043 | [3] -0.039 | [4] 0.024 | [5] 0.028 | [6] -0.026 | [8] 0.106 | [9] -0.014 | [10] -0.002
active: [7] -0.229

SMAD2 (UniProt Q15796)
Sequence of UniProt Q15796 (Q15796 whole entry, looked up): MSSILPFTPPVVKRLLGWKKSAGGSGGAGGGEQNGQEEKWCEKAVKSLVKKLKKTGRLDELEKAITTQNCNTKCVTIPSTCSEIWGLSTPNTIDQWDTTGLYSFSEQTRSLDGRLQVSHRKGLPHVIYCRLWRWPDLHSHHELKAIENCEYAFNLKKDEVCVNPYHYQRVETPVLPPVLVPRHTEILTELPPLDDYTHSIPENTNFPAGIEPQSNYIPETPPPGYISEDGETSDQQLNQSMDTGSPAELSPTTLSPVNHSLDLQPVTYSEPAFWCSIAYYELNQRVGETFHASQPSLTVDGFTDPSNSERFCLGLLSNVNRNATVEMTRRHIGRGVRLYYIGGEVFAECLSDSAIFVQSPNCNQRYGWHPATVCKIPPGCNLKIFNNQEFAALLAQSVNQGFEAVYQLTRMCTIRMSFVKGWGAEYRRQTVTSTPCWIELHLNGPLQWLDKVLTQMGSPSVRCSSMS
inactive: [1] -0.027 | [2] 0.074 | [3] 0.03 | [4] -0.031 | [5] -0.006 | [6] -0.027 | [7] 0.025 | [8] -0.003 | [9] 0.017 | [10] -0.002
